Screens (PubChem)
The list is not random: actives were taken first. Their share in the collection is about 1.1%.
NCOA2 inhibitor – human SRC2 (NCOA2) inhibition; HEK293 GAL4-SRC2 luciferase reporter, luminescence; inhibition, % at 9 µM; 370,000 compounds, 0.17% hits;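 active = inhibition above the mean inhibition of all tested compounds plus 3 SD, set per campaign, cut at about 52% in these data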;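 also: 0% = DMSO treated cells and 100% = cells given Gossypol at 36 µM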
Target sequence (Q15596 whole entry, looked up, the tested form may be a part): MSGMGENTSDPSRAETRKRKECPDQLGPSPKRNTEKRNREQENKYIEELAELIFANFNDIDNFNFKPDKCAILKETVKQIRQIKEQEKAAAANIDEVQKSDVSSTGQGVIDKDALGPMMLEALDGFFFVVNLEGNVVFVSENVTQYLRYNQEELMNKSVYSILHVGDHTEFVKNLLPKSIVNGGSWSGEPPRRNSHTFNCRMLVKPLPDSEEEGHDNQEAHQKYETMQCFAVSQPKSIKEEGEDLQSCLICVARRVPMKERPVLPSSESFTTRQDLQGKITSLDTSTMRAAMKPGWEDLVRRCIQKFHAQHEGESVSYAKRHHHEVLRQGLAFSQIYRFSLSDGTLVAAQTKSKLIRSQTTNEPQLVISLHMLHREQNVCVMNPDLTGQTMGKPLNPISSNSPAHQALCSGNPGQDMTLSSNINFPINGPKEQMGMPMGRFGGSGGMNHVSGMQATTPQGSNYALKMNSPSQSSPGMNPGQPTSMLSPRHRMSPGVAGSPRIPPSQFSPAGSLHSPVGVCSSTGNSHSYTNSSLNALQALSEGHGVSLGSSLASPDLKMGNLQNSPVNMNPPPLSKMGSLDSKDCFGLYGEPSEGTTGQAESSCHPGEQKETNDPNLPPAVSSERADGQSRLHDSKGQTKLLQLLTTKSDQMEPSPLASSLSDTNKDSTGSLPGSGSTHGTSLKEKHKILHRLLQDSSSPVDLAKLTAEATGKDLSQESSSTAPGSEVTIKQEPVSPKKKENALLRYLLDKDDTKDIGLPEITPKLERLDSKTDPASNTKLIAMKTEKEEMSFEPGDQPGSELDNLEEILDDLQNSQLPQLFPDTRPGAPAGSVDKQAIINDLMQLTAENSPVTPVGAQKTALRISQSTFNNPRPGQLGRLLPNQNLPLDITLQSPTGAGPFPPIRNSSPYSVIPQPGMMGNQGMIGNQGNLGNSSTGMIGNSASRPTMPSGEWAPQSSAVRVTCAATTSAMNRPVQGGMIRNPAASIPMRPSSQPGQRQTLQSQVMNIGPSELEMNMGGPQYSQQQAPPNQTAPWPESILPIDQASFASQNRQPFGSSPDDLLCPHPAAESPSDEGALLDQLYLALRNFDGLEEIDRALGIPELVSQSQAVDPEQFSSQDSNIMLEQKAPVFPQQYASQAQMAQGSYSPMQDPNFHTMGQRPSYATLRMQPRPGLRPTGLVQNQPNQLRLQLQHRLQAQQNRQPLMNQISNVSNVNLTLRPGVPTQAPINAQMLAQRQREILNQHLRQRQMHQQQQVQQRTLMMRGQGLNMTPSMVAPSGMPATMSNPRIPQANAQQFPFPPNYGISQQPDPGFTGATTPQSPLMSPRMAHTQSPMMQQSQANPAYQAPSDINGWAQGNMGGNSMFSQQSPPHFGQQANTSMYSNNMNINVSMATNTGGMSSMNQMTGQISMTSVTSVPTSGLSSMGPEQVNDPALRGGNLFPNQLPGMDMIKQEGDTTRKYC
LRH-1 inv ag – NR5A2 inverse agonism in reporter assay | inhibition, % at 3.6 µM | O00482 | 360,000 compounds, 0.13% hits | HEK293T StAR-luciferase reporter, LRH-1 transfected, 24 h;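 active = inhibition above the mean inhibition of all tested compounds plus 3 SD, cut at about 73% in these data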;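 also: 0% = DMSO wells and 100% = reporter-only cells lacking LRH-1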
GalR3 antagonist – antagonists of human GalR3 | AID 651719 | O60755 | inhibition, % at 3 µM | HEK293 GalR3-CNG cAMP membrane potential fluorescence; galR3 body fused to GalR1 C-terminus | 360,000 compounds, 0.44% hits;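 active = inhibition above the screen-wide average plus 3 SD, cut at about 13% in these data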;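 also: forskolin and galanin both at EC90 stimulate the cells; cAMP rise reported by CNG channel membrane potential dye signal; 0% = forskolin plus galanin with DMSO and 100% = forskolin alone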
COUP-TFII inh – blocks human COUP-TFII nuclear receptor; P24468; HEK293T NGFI-A luciferase reporter, luminescence; inhibition, % at 8.6 µM; 370,000 compounds, 0.7% hits; AID 686940;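 active = inhibition above a per-plate cutoff, mean inhibition of test wells between control levels plus 3 SD, cut at about 38% in these data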;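 also: cells cotransfected with COUP-TFII expression vector driving the NGFI-A reporter; 0% = median of COUP-TF2 test wells and 100% = reporter-only cells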
SRC1 inh – inhibits human SRC1 coactivator | inhibition, % at 3.6 µM | Q15788 | AID 588354 | 360,000 compounds, 0.12% hits | HEK293 GAL4-SRC1 luciferase reporter, luminescence;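 active = inhibition above the campaign mean plus 3 SD, with each screening campaign given its own cutoff, cut at about 60% in these data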;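 also: 0% = DMSO treated cells and 100% = gossypol at 36 µM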
SRC3 inh – inhibits human SRC3 coactivator | Q9Y6Q9 | HEK293 GAL4-SRC3 luciferase reporter, luminescence | inhibition, % at 3.6 µM | 360,000 compounds, 0.17% hits | AID 588352;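 active = inhibition above a per-campaign cutoff, the mean of all compounds plus 3 SD, cut at about 60% in these data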;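 also: 0% = DMSO-treated cells and 100% = gossypol-treated cells at 36 µM; higher means less SRC3-driven luciferase light from the GAL4 reporter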
Gal4-VP16 ctr – counter-screen for COUP-TFII antagonists: inhibitors of VP16; shares compounds with COUP-TFII inh; 2,500 compounds, 25% hits; HEK293 Gal4-VP16 luciferase reporter, luminescence; AID 687007; inhibition, % at 8.5 µM; in the data active = inhibition above about 13%
COUP-TFII conf – confirmation of human COUP-TFII (NR2F2) inhibitors; shares compounds with COUP-TFII inh; HEK293 NGFI-A luciferase reporter, luminescence; inhibition, % at 8.5 µM; 2,500 compounds, 45% hits;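 active = mean inhibition over three repeats above a set limit taken from the earlier primary screen, cut at about 38% in these data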;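 also: 100% = cells given the luciferase reporter alone without the COUP-TF2 vector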
Active calls of the source: *; / = no result shown.

SMILES | NCOA2 inhibitor | LRH-1 inv ag | GalR3 antagonist | COUP-TFII inh | SRC1 inh | SRC3 inh | Gal4-VP16 ctr | COUP-TFII conf
CSCC[C@H](NC(=O)Nc1ccccc1C)C(=O)O | -7 | 23 | 2 | 9 | 17 | 6 | / | /
CN(CC(=O)Nc1ccccc1Cl)C(=O)c1cccc(S(=O)(=O)N2CCN(Cc3ccccc3)CC2)c1 | 10 | 21 | 2 | 48* | 4 | 24 | 1 | 35
C=C1CC2(CC(c3ccccc3)OC(c3ccccc3)C2)OC1=O (stereo not drawn) | 50 | 5 | -7 | 46* | -6 | -18 | 8 | -2
CC(C)(C)OC(=O)NCCCCCNC(=O)c1nc[nH]c1C(=O)NCCCCCNC(=O)OC(C)(C)C | 34 | 34 | -6 | 55* | 32 | 52 | 2 | 33
CCn1cc(CCCC(=O)NCc2cccc(OC)c2)c2ccccc21 | -16 | -6 | -9 | 38* | -37 | 5 | -5 | 7
O=C(COC(=O)CCC(=O)c1ccc(F)cc1)Nc1cccc(S(=O)(=O)N2CCOCC2)c1 | -1 | 11 | -7 | 6 | -5 | 7 | / | /
O=C(O)c1ccc(NC(=O)c2cccc(N3C(=O)C4C5CCC(C5)C4C3=O)c2)cc1 (stereo not drawn) | -14 | -11 | -2 | 8 | -20 | 9 | / | /
COc1cc(C(=O)NCc2ccc(S(N)(=O)=O)cc2)ccc1OCC(=O)Nc1cccc(C(F)(F)F)c1 | -5 | 13 | -3 | 0 | -18 | -4 | / | /
O=C(NCc1ccncc1)C(=O)NCC1OCCN1S(=O)(=O)c1ccccc1 (stereo not drawn) | -3 | 14 | -7 | -2 | -6 | -2 | / | /
CC1=C(C(=O)OCc2ccc3c(c2)OCO3)C(c2ccccc2OCc2ccccc2)NC(=O)N1 (stereo not drawn) | 1 | 14 | -3 | 22 | 19 | 17 | / | /
Cc1[nH]c2ccc(C(=O)NCCCN3CCOCC3)cc2c1C | 0 | 1 | 3 | -15 | 3 | 9 | / | /
COc1ccc(/C=N/NC(=O)Cn2cnc3ccccc3c2=O)cc1 | -15 | -2 | -12 | 23 | -12 | 4 | / | /
COc1ccc(CN2C(=O)C(CC(=O)NCCCN(C)C)CC(C(=O)N3CCCCCC3)=C2C)cc1 (stereo not drawn) | -18 | -13 | -3 | 6 | / | / | / | /
CCCCn1c2c(c(=N)c3ccccc31)CCC2 | -11 | -19 | -4 | -8 | -65 | 21 | / | /
COc1ccc(Oc2nc(C)nc3c2oc2ccccc23)cc1 | 25 | 17 | -2 | 42* | 0 | 5 | -1 | 12
CCC(=O)c1ccc(OCC(=O)NC2CCCC2)cc1 | 10 | -17 | -2 | -4 | -10 | 2 | / | /
CCOC(=O)c1ccc(-c2c(-c3ccc(OC)cc3)oc(=O)c3cc(OC)c(OC)cc23)cc1F | 8 | 3 | -5 | 2 | -23 | -3 | / | /
O=C1C=CC(=O)N1c1ccc(OC(F)F)cc1 | 31 | -13 | 3 | 14 | -15 | 5 | / | /
COc1ccccc1/C=N/NC(=O)c1ccccc1NS(=O)(=O)c1ccc(C)cc1 | -12 | 17 | 3 | 4 | 16 | 17 | / | /
COc1ccc(S(=O)(=O)N2CCOCC2)cc1NC(=O)c1ccncc1 | 8 | 5 | -2 | -2 | -29 | 3 | / | /
CCN(c1cccc(C(F)(F)F)c1)S(=O)(=O)c1ccc2c(c1)CCN2C(C)=O | 21 | -1 | 4 | 47* | 7 | 6 | 0 | 3
O=C(NCc1cccnc1)c1cc(Sc2ccccc2Cl)nc2ccccc12 | 0 | 20 | -5 | 3 | 1 | 17 | / | /
C(=N\Nc1ccc2ccccc2n1)/c1ccc2c(c1)OCCO2 | 52 | 43 | -5 | 64* | 60 | 57 | 38* | 70*
CS(=O)(=O)Nc1ccc(N2CCN(c3ccc(C(F)(F)F)cn3)CC2)nc1 | 16 | 9 | -4 | 43* | 1 | 14 | -3 | 11
CN(C)S(=O)(=O)c1ccc(C(=O)Nc2nc(-c3cccs3)cs2)cc1 | 18 | 22 | -5 | 54* | 9 | 25 | -5 | 26
SMILES | NCOA2 inhibitor | LRH-1 inv ag | GalR3 antagonist | COUP-TFII inh | SRC1 inh | SRC3 inh | Gal4-VP16 ctr | COUP-TFII conf
C=CCn1c(COc2cccc(C)c2C)nnc1SCC(=O)N1CCN(c2ccccc2)CC1 | 0 | 10 | -2 | 44* | 1 | 0 | 11 | 38*
COc1cccc(CNC(=O)c2cc3c(C)nc4ccccc4c3o2)c1 | 22 | 22 | / | 38* | 2 | -19 | 3 | 16
Cc1cc(C)c(S(=O)(=O)NCc2ccncc2)c(C)c1 | 17 | 36 | 94* | 60* | 12 | 9 | 4 | 54*
COC(=O)c1c(C)n(-c2ccc(OC)cc2)c2ccc(O)cc12 | 47 | -1 | -7 | 39* | 21 | 39 | -7 | 8
O=C(Nc1ccncc1)c1cccc(S(=O)(=O)N2CCN(c3ccc(F)cc3)CC2)c1 | 23 | 25 | 1 | 47* | 22 | 17 | 7 | 31
Cc1cc(C)n(-c2nc3sc4c(c3c3nnc(SCC(N)=O)n23)CC(C)(C)OC4)n1 | -1 | 13 | -3 | -1 | -5 | 15 | / | /
CN(c1ccc(F)cc1)S(=O)(=O)c1ccc(Cl)c(C(=O)Nc2ccncc2)c1 | 40 | -4 | -7 | 24 | 2 | 20 | / | /
COc1ccc(-c2ccc(C#N)c(SCC(=O)NC3CC3)n2)cc1OC | -3 | 10 | -2 | -20 | -11 | 16 | / | /
Cc1nc2ccccn2c1-c1ccnn1S(=O)(=O)c1ccc(F)cc1 | 24 | 17 | 6 | 49* | 2 | 34 | -2 | 11
Cc1nc(SCC(=O)N2CCCCCC2)c2c(=O)n(C)c(=O)n(CC(C)C)c2n1 | 18 | 16 | -3 | 42* | 16 | 15 | 0 | 23
Cc1cc(SCC(=O)c2ccccc2)n2nc(C)nc2n1 | 3 | 21 | -4 | 45* | -2 | -7 | 13* | 32
Cc1cc(=O)n(-c2ccc(C(=O)O)cc2)[nH]1 | -11 | 5 | -1 | 15 | 8 | 2 | / | /
CC(=O)c1c(C)[nH]c(C(=O)Nc2ccc(Cl)c(S(=O)(=O)N(C)C)c2)c1C | -51 | -57 | -9 | -60 | -75 | -49 | / | /
CC1CCN(c2ccc(-c3cccc(NC(=O)C(F)(F)F)c3)nn2)CC1 | 42 | 0 | -8 | 41* | 35 | 12 | -1 | 33
COCC(C)n1c(C)cc(C(=O)COC(=O)c2cccn2C)c1C (stereo not drawn) | 33 | 22 | -5 | 57* | 30 | 43 | -42 | 50*
Cc1oc(/N=C/c2ccc3c(c2)OCO3)c(C#N)c1C | -5 | 16 | -6 | -14 | 5 | 8 | / | /
